Screening results from PubChem.
A selection: hits, their analogues and other compounds. The true share with any hit is near 3.5%.
Mtb UGM inh: M. tuberculosis UGM enzyme inhibitors, primary screen, biochemical, fluorescence polarization, single point; UDP-galactopyranose mutase (Mycobacterium tuberculosis (strain ATCC 25618 / H37Rv)), …; purified UGM, fluorescence polarization probe displacement; inhibition, % at 10 µM; 0.06% of 320,000 active; in the data active = inhibition above about 10%, passing the limit was not always enough
FBA Mtb inh: Mtb FBA enzyme inhibitors, primary screen, biochemical, fluorescence, strain H37Rv | 2.3% of 360,000 active | purified M. tuberculosis FBA, fluorescence read-out | Fructose-bisphosphate aldolase (Mycobacterium tuberculosis (strain ATCC 25618 / H37Rv)), … | inhibition, % at 1 µM | AID 588726, 2011; in the data active = inhibition above about 27%;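 note: 0% = vehicle and 100% = reference inhibitor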
Target sequence (P9WQA3 whole entry, looked up): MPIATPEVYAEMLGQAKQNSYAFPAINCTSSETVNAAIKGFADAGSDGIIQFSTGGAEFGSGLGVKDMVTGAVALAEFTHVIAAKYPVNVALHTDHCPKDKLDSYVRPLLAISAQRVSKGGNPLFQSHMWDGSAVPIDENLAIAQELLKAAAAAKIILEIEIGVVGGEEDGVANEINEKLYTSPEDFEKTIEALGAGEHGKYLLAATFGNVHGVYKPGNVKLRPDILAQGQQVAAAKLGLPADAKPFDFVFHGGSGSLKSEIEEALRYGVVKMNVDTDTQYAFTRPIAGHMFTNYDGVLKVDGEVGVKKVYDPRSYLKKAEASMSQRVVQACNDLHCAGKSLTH
Mtb betalactam: beta-lactam sensitization of Mtb H37Rv, H37Rv; M. tuberculosis H37Rv growth with meropenem, percent inhibition; inhibition, % at 25 µM; 0.27% of 330,000 active; AID 434955, 2010; call rule not given here;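 note: growth measured after seven days incubation then overnight dye step; 0% = bacteria only wells and 100% = bacteria with antibiotic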
GDH-TPI counter: GDH-TPI coupling enzyme inhibitors, primary screen, artefact control for M. tuberculosis FBA inhibitor project, biochemical, absorbance, full deck; inhibition, % at 4.8 µM; 1.2% of 360,000 active; GDH-TPI coupled enzyme counterscreen, NADH absorbance; in the data active = inhibition above about 30%;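 note: 0% = DMSO wells and 100% = wells lacking the enzyme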
Rv3671c inh: Rv3671c serine protease inhibitors, primary screen, biochemical, fluorescence polarization, M. tuberculosis H37Rv. AID 2606, 2010. 0.048% of 320,000 active. inhibition, % at 5.96 µM; in the data active = inhibition above about 38%;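 note: extracellular domain of Rv3671c used as enzyme; 0% = enzyme with DMSO and 100% = no enzyme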
* hit, by the source's call; · = no result given; + = active, no number.

SMILES	Mtb UGM inh	FBA Mtb inh	Mtb betalactam	GDH-TPI counter	Rv3671c inh
Cc1nc(NCc2ccco2)c2c3c(sc2n1)CCC3	3.6	4.3	32.8	-5.3	-6.3
C=CCN1C=CC(=O)[C@@H](OC(=O)Nc2ccc(Br)cc2)[C@H]1c1ccccc1Br	·	3.7	·	33.3*	·
C=CCNc1oc(-c2ccc(OC)cc2)nc1C#N	2.5	127.3*	7.2	7.9	-1.9
COc1cccc([C@@H]2Oc3ccc(OC)cc3C(=O)[C@H]2OC(=O)NCc2ccc3c(c2)OCO3)c1	4.5	·	26.5	·	-9.5
Cc1ccc(CNn2cn[nH]c2=S)cc1	2.5	-4.6	-5.6	-2.9	0.0
CCOc1cc(/C=C/c2cc(C(=O)O)c3ccccc3n2)ccc1OC	2.4	1.1	-2.2	7.0	0.2
COc1ccc(Cn2c(=N)c(C(=O)NC3CCCCC3)cc3c(=O)n4ccccc4nc32)cc1	5.6	0.9	69.5	6.1	1.9
COc1cc(NC(=O)CSc2nc3ccccc3n2-c2ccccc2)c(C)cc1[N+](=O)[O-]	0.2	0.8	4.3	20.2	-14.6
O=C(CN1C(=O)S/C(=C\C=C\c2ccccc2)C1=O)Nc1ccc(C(=O)O)cc1	1.4	-1.3	0.9	57.1*	-67.6
Cc1ccc2nc(C)c(C(=O)N/N=C/c3cccs3)cc2c1	-1.8	-1.1	-5.1	18.4	-3.0
Cc1c(Cl)cnc(NC(=O)COC(=O)[C@H](C)NC(=O)c2ccccc2)c1Cl	·	3.8	0.0	3.2	0.8
CCOC(=O)CNC(=O)c1sc(NC(=O)/C=C/c2ccccc2)nc1C	2.1	5.0	-6.0	32.5*	-3.6
COc1ccc(C(C(=O)NCC2CCCO2)N(C(=O)c2snc(C(N)=O)c2N)c2ccccc2)cc1OC (stereo not drawn)	·	13.4	·	26.9	·
O=C(NC(=S)N1CCCC(C(F)(F)F)C1)c1ccc(F)cc1 (stereo not drawn)	-1.3	1.2	91.5	2.3	-7.7
Cc1nc(NC(=O)c2ccc(Br)s2)sc1C(=O)N(C)C	2.3	0.2	-3.9	34.7*	-3.8
Cc1ccc2oc(-c3ccco3)cc(=O)c2c1	1.2	122.7*	-0.3	31.3*	-6.0
CCOc1ccc(S(=O)(=O)n2nc(C)c(S(=O)(=O)N3CCOCC3)c2C)cc1	-0.4	-0.5	-2.1	-9.6	-0.9
Cc1cnc(CNC(=O)C2CCC(=O)N(Cc3ccc(Cl)cc3)C2)[nH]1 (stereo not drawn)	-1.6	-1.9	-4.2	0.3	0.3
CCOC(=O)C(/C=C(\C#N)C(=O)OCC)=C(/N)N1CCN(c2ccc(Cl)cc2)CC1	-1.2	-1.1	99.8	58.5*	1.5
COc1ccccc1/C=C(\NC(=O)c1ccc(OC)c(OC)c1)C(=O)Nc1cccc([N+](=O)[O-])c1	3.6	-0.3	-0.5	32.4*	-3.7
C[C@H](CO)N1C[C@H](C)[C@H](CN(C)C(=O)Nc2ccccc2F)OCc2cnnn2CCCC1=O	·	1.0	·	-9.9	·
O=C(/C=C\c1cccs1)c1c(O)ccc2ccc(=O)oc12	-0.2	-7.4	88.8	35.7*	4.0
Cn1c(CN2CCN(CCO)CC2)c(C#N)c2ccccc21	-0.4	2.8	-0.2	30.6*	-3.1
COc1cc2nc(N3CCN(c4cc(C)ccc4C)CC3)nc(N)c2cc1OC	-0.7	5.8	100.2	15.2	9.4
CCN(CC)CCCNC(=O)c1cc(Sc2nnc(C)s2)nc2ccccc12	24.7*	1.9	0.9	6.4	-2.5
SMILES	Mtb UGM inh	FBA Mtb inh	Mtb betalactam	GDH-TPI counter	Rv3671c inh
O=C(Nc1nc2cc3c(cc2s1)OCCO3)c1cccc(N2C(=O)CCC2=O)c1	1.9	4.2	-5.0	31.2*	-2.5
c1nc2ccc(Cc3ccc4nc[nH]c4c3)cc2[nH]1	-0.5	5.9	1.8	-3.4	-4.4
Cc1cccc(NC(=O)CNC(=O)COC(=O)c2ccc(C(C)(C)C)cc2)c1C	2.3	3.8	1.2	6.2	-1.9
CN(Cc1ccn[nH]1)C(=O)C1CCC(=O)N(Cc2cccc(C(F)(F)F)c2)C1 (stereo not drawn)	0.3	4.5	-6.0	-1.7	11.7
CCOC(=O)c1sc(/N=C/N(C)C)nc1C	0.4	-1.8	1.5	31.5*	1.8
CC1(C)CC(=O)C=C(c2ccc(I)cc2)C1	1.4	-1.5	-0.4	0.5	6.4
Cc1ccccc1CNc1ccc(C(CC(N)=O)NC(=O)c2ccccc2)cc1[N+](=O)[O-] (stereo not drawn)	1.7	-4.2	-13.2	5.0	-24.7
O=C(Nc1ccc([N+](=O)[O-])cc1)C1C(c2ccccc2)=C1c1ccccc1	1.6	2.6	-2.6	33.3*	-9.2
O=C1CCCC/C1=C\Nc1ccccc1C(=O)O	-1.8	21.3	-4.9	4.8	-12.1
CCOC(=O)CC1C(=O)NCCN1C1CCCC1 (stereo not drawn)	0.8	-8.1	-5.0	-10.5	2.5
Cc1ccc(O)c(NC(=O)c2ccc3c(c2)C(=O)N(Cc2cccnc2)C3=O)c1	1.9	1.1	-7.3	13.4	-5.5
FCCCOc1ccc(CN2CCN(c3ccccc3F)CC2)cc1	2.4	-2.2	-6.1	-4.1	-11.7
Cc1cc(C)n2nc(-c3ccco3)nc2n1	1.4	124.0*	5.0	3.7	3.2
Nc1c(S(=O)(=O)c2ccccc2)c2nc3ccccc3nc2n1Cc1ccco1	0.8	101.4*	5.0	45.7*	-16.4
Nc1nn(-c2ccccc2)nc1C(=O)OCc1ccccc1F	5.7	135.2*	73.0	3.8	-13.6
COC(=O)/C=c1/s/c(=C(/C#N)C(=O)N2CCOCC2)n(-c2ccccc2)c1=O	-2.4	2.5	-1.0	39.9*	6.3
CCc1cc(=O)oc2cc(C)cc(OCC(=O)NCCc3c[nH]c4ccccc34)c12	-0.2	9.0	-2.3	5.9	-2.5
O=C(O)c1cc2ccc(O)cc2oc1=O	·	·	·	16.6	·
COc1ccc(C(=O)Nc2cnc3ccccn3c2=O)cc1	2.3	-1.4	-10.2	49.3*	5.3
CC(OC(=O)C1CC1C)C(=O)Nc1ncc(Cl)cc1Cl (stereo not drawn)	-0.7	1.2	-6.2	3.2	6.2
CC(C)Cn1cc(C(=O)N2CCC3(CC2)OCCO3)c2c3ccccc3n(C)c2c1=O	-2.1	37.4*	0.3	11.2	1.9
CCOc1ccc(-n2nc3ccc(NC(=O)CC)cc3n2)cc1	-1.1	+	3.3	8.4	·
CCOC(=O)NNC(=O)C1CCC(C)CC1 (stereo not drawn)	2.6	-2.0	-2.9	5.5	-5.6
O=C(Nc1ccc2c(c1)OCO2)C1Cc2c(-c3cccnc3)ccnc2O1 (stereo not drawn)	·	0.2	·	10.6	·
CCc1cc(=O)oc2c(CN3CCN(C)CC3)c(O)ccc12	0.9	+	-4.2	18.4	1.3
